In the library only some 12% were active in any assay of this set; here they are far more common.
CHX counter: counter-screen hit for Shiga toxin inhibitors, cycloheximide; 12% of 300,000 active; max response, %; cell reporter, cycloheximide protein synthesis inhibition counterscreen; in the data active means max response mostly above about 13%, no sharp cut-off; inactive means mostly below about 14%; further: read at 38.3 µM for the half of the compounds with a filed dose; 0% is about no effect
FMDV antiviral: blocks foot and mouth disease virus; 1.2% of 410,000 active; AID 1159524; FMDV antiviral cell-based qHTS; Potency, µM (top dose mostly 57.9 µM), without a hit: at the highest dose activity change, negative = inhibition, hits mostly inhibitors; calls by dose curve; tested in HEK293T cells; further: read-out not given here; potency means the concentration at half of the fitted maximal effect; on the % scale 0 is the no-effect control and ±100 the full control effect; nearly all actives have a fitted effect of over 45% in size
Sm TGR block: inhibitors of Schistosoma mansoni thioredoxin glutathione reductase. Q962Y6. Potency, µM (series often up to 114 µM), for the others: at the highest dose activity change, negative = inhibition, most hits filed as inhibitors. AID 485364. 3% of 360,000 active. purified TGR, DTNB reduction, TNB absorbance 405 nm; active means well fitted inhibition curve with a large enough effect; inconclusive means small, poorly fitted or top-dose-only effect; inactive means no such curve, though single readings can be large or run the other way; further: potency means the concentration at half of the fitted maximal effect; on the % scale 0 is the no-effect control and ±100 the full control effect; nearly all actives have a fitted effect of over 60% in size
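Kinetic colorimetric format: TGR-catalysed, NADPH-driven DTNB reduction monitored via TNB absorbance. Enzyme dispensed at 20 nM; compound exposure 15 min at room temperature before reaction start.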
Shiga inhibitor: Shiga toxin inhibition; inhibition, % at 38.7 µM; AID 2315; Vero cells, Shiga toxin protein synthesis inhibition reporter; 9.2% of 290,000 active; in the data active means inhibition mostly above about 28%, no sharp cut-off; inactive means mostly below about 43%; further: 0% is about no effect
The depositor's hits bear a star; ? = inconclusive; nt = no result given.

SMILES | CHX counter | FMDV antiviral | Sm TGR block | Shiga inhibitor
CCOc1ccccc1CNC(=O)C1CCN(S(=O)(=O)c2c(C)noc2/C=C/c2ccc(C)cc2)CC1 | nt | -4% | -2% | nt
COc1ccc(C)cc1NCc1nnc2n1CCCCC2 | nt | 10% | 5% | nt
c1ccc(Cc2nc3ccccc3s2)cc1 | nt | 21% | nt | nt
COc1cccc(NC(=O)Cn2c(=O)n(CCCCC(=O)NCCc3ccccc3)c(=O)c3ccccc32)c1 | nt | -9% | -1% | nt
C#CCOc1ccccc1/C=N/NC(=O)c1ccccc1OCc1ccccc1 | 11 | 18µM* | -19% | -19
CC(=O)N1N=C(c2ccc(C)cc2)OC1c1ccc(C)cc1 (stereo not given) | 22* | 17% | -11% | 23
CCN(CC)c1ccc(/C=N/NS(=O)(=O)c2ccc(C)c([N+](=O)[O-])c2)cc1 | 3 | 65% | -1% | -2
Nc1cccc(-c2cc3ccccc3oc2=O)c1 | 6 | -7% | nt | 8
Cc1c(Cl)cccc1NC(=O)C(CCS(C)(=O)=O)N1Cc2ccccc2C1=O (stereo not given) | nt | -2% | -8% | nt
Nc1ccc2nn(-c3ccccc3)nc2c1 | 53* | 21% | -12% | 97*
Cc1ccc(CCC(=O)Nc2ccc(Cl)cc2Cl)o1 | nt | 25% | nt | nt
O=C(O)c1ccc(NC(=S)Nc2ccccc2)cc1 | 16* | 8% | -25% | -14
CCN(CC)CCC(=O)N1c2ccccc2Sc2ccc(Cl)cc21 | nt | -20% | -6% | nt
O=C(O)c1ccc(C[n+]2c(-c3ccccc3)csc2Nc2ccccc2)cc1 | -1 | -26% | -19% | -6
Cc1ccc(C(=O)Nc2ccc(S(=O)(=O)Nc3cnc4ccccc4n3)cc2)cc1 | 20* | 51% | -14% | 72
Cc1ccc2[nH]c(=O)c(CN(Cc3ccccc3)Cc3nnnn3C3CCCC3)cc2c1 | 40* | 35% | -4% | 92*
c1csc(C2Nc3cccc4cccc(c34)N2)c1 | -7 | 2% | 22µM* | -22
CCN(CC)S(=O)(=O)c1ccc2oc(Nc3ccccc3)nc2c1 | 30* | 49% | 2% | 79*
COc1ccc(C(=O)NNC2=C(C(=O)C(F)(F)F)CCC2)cc1 | 27* | -20% | 3% | 48*
COc1ccc(OC)c(NC(=O)c2oc3c(c2C)-c2nn(Cc4ccc(Cl)cc4)cc2CC3)c1 | nt | -2% | 7% | nt
O=C(Nc1cccnc1)c1cc(-c2ccc(Br)cc2)on1 | 20* | 29% | -11% | 42*
CN(C)S(=O)(=O)c1cc(NC2CC(=O)N(c3ccc(F)cc3)C2=O)ccc1Cl (stereo not given) | 5 | -6% | 25µM* | 8
CC(C)(C)OC(=O)[C@H](Cc1ccccc1)NC(=O)c1nc[nH]c1C(=O)N1CCN(c2ccccc2)CC1 | -2 | -11% | -21% | -3
c1ccc(Cc2nc3ccccc3[nH]2)cc1 | -3 | 2% | -1% | -3
CCN(CC)C(=S)SCC(=O)c1ccc(F)cc1 | 40* | 62% | 6% | 60*
SMILES | CHX counter | FMDV antiviral | Sm TGR block | Shiga inhibitor
O=C(NCCC1=CCCCC1)c1ccc(CN2CCOCC2)cc1 | 40* | -12% | -21% | 45*
CCCCN(C(=O)CN1CC(C)OC(C)C1)c1c(N)n(CC(C)C)c(=O)[nH]c1=O (stereo not given) | -2 | -15% | -10% | -8
CCC(C(=O)OC)n1cnc2c(nnn2-c2ccc(C)cc2)c1=O (stereo not given) | 12* | -6% | 14% | 22*
CC(C)CCNC(=O)c1ccc(Cl)c(N)c1 | 37* | nt | nt | 57*
Cc1cnc(NC(=O)CSc2nnc(-c3ccccc3)o2)s1 | 41* | 24% | 2% | 44*
Nc1nc(SCc2ccc(Cl)cc2Cl)n[nH]1 | 21* | -3% | -21% | 27
CCN(CC)CCCNc1oc(-c2ccc(OC)cc2)nc1C#N | nt | 14% | 8% | nt
Cn1c2ccccc2c2c(C(=O)NCc3ccco3)cn(C3CCCCC3)c(=O)c21 | -3 | ? | 79µM* | -10
COc1ccccc1C(=O)Nc1ccc2nc(SCC(=O)N3CCCc4ccccc43)sc2c1 | nt | -21% | -2% | nt
O=C(OCC(=O)N1CCOCC1)c1ccc(Cl)cc1[N+](=O)[O-] | 24* | 12% | -4% | 47*
CN(Cc1ccco1)c1nc(-c2cccc(C#N)c2)nc2ccccc12 | nt | 0% | nt | nt
CC(C)C(=O)Nc1cccc(NC(=S)NC(=O)c2ccc(Cl)cc2)c1 | 65* | ? | -28% | 67*
C/C(=N\NC(=O)C1(C)CC1(Br)Br)c1ccc(NC(=O)C2CCC2)cc1 (stereo not given) | -2 | ? | 0% | -2
COc1ccc(-n2nc(C(=O)NCC(=O)N3CCC(C(N)=O)CC3)c3ccccc3c2=O)cc1 | -2 | -4% | -3% | -8
COc1cc(OC)c2nc(-c3cc4c(c(OC)c3)OCCN(C(=O)C(C)c3n[nH]c(=O)c5ccccc35)C4)cc(C)c2c1 (stereo not given) | nt | -9% | nt | nt
Cc1ccc(C)c(N2CCN(C(=O)CS(=O)(=O)c3cccc4nsnc34)CC2)c1 | nt | ? | -23% | nt
COc1ccc(NC(=O)c2cccc3c(-c4ccc(O)c(OC)c4)coc23)cc1 | nt | -5% | nt | nt
CCC(c1nnnn1Cc1ccco1)N(Cc1ccccc1OC)Cc1cc2cc(C)ccc2[nH]c1=O (stereo not given) | 1 | -22% | -21% | -7
O=C(c1cnn2c(C(F)F)cc(-c3ccccc3)nc12)N1CCN(Cc2ccc3c(c2)OCO3)CC1 | -5 | 28µM* | -28% | -11
CC(C)(C)c1cc(-c2csc(Nc3ccccc3)[n+]2Cc2ccc(C(=O)O)cc2)cc(C(C)(C)C)c1O | -3 | 32µM* | -25% | 17
CCOc1ccc(C(C)=O)cc1N1C(=O)C2C3C=CC(O3)C2C1=O (stereo not given) | 11 | -25% | 0.71µM* | 8
O=C(Oc1coc(CSc2ncccn2)cc1=O)c1cccs1 | 16* | 22% | -11% | 22
CC[C@H](C)[C@H](NC(=O)[C@H](CC(C)C)NC(=O)[C@H](CC(N)=O)NC(=O)[C@@H](NC(=O)[C@@H](N)Cc1ccc(O)cc1)[C@@H](C)CC)C(=O)N[C@@H](Cc1ccc(O)cc1)C(=O)N[C@@H](CCCN=C(N)N)C(=O)N[C@@H](CC(C)C)C(=O)N[C@@H](CCCN=C(N)N)C(=O)N[C@@H](Cc1ccc(O)cc1)C(N)=O | -2 | nt | nt | -3
O=C(Nc1ccccc1C(F)(F)F)c1noc2c1CCCCC2 | nt | 1% | 5% | nt
Cn1c(-c2ccc(F)cc2)cnc1NCc1ccccc1F | 17* | 52% | ? | 19
SMILES | CHX counter | FMDV antiviral | Sm TGR block | Shiga inhibitor
Cc1ccc(C)c(N2CCN(C(=O)Cn3cnc4sc(C)c(S(=O)(=O)N5CCN(c6ncccn6)CC5)c4c3=O)CC2)c1 | nt | ? | 6% | nt
Brc1ccccc1-c1nnc(SCc2nc3ccccc3s2)o1 | 53* | -5% | -8% | 101*
COc1ccc(NC(=O)c2ccc(COc3ccc(C)cc3)o2)cc1 | 34* | 17% | 10% | 73*
Cc1cc(/C=C2/C(=O)NN(c3ccccc3)C2=O)c(C)n1-c1ccc(O)cc1 | 18 | 18µM* | -1% | 13
O=C1CSc2nc3ccccc3n21 | 21* | 0% | 31% | 19
O=C(NCCC1=CCCCC1)c1ccc2c(c1)N(Cc1ccc(Cl)cc1)C(=O)c1ccccc1S2=O (stereo not given) | nt | -11% | 1% | nt
CC(C)n1cnc2cc(NCc3ccccc3O)ccc21 | 52* | 39% | 4% | 86*
COc1ccc(/C=N\NC(=O)c2ccccc2F)cc1COc1ccc(F)cc1F | 24* | -2% | -11% | 32*
COc1ccc(S(=O)(=O)NCc2ccc3c(c2)CCN3C(C)=O)cc1OC | nt | -6% | 2% | nt
O=C(Nc1nc(-c2cccs2)cs1)c1ccc(Cl)s1 | 42* | -23% | 5% | 39*
COc1cc(C(=O)N/N=C/c2ccc(OC(=O)c3ccccc3)c(OC)c2)ccc1O | 6 | ? | -12% | -4
COc1ccc(C2Nc3cccc4cccc(c34)N2)cc1 | 8 | 17% | nt | 37
Cc1ccc(C)c(NC(=O)CSc2nncn3c2cc2sccc23)c1 | nt | -12% | 4% | nt
Cc1ccc(S(=O)(=O)CC(=O)c2ccc3c(c2)OCCO3)cc1 | 45* | 41% | -30% | 82*
CSCc1nc2sc(C(=O)Nc3nc(C)cs3)c(C)c2c(=O)[nH]1 | 33* | 41% | -28% | 117
c1ccc(OCc2nc3ccccc3[nH]2)cc1 | 49* | 45% | -1% | 75*
O=S(=O)(c1ccc(Cl)cc1)N1CCN(Cc2ccc(O)c3ncccc23)CC1 | 16 | -16% | ? | 10
O=C(Cn1cc2c(n1)CCCC2)Nc1cc(-c2cccc(Cl)c2)no1 | 28* | 28% | -4% | 44*
